# Laboratory results: publication PMC4552634, “A New Set of Chemical Starting Points with Plasmodium falciparum Transmission-Blocking Potential for Antimalarial Drug Discovery” (PLoS ONE, 2015)
# Like-named read-outs stand apart in the source and are kept apart here. The campaign covered roughly 13,000 compounds. About 3,200 (25%) showed an effect of 50% or more. This is one part of the list.
# Test system: P. falciparum stage V gametocytes
# Design: BacTiter-Glo ATP luminescence viability of purified stage V gametocytes in 384-well plates, per cent inhibition versus DMSO
SMILES,"% Inhibition (48 h, 5 µM; inhibitor) [%]","% Inhibition (48 h, 5 µM, inhibitor) [%]"
N#Cc1ccc(CN2CCCN(Cc3cccc(NC(=O)c4ccc(-c5ccccc5)cc4)c3)CC2)cc1 [TCMDC-141838],91.89,
O=C(Nc1ccc(Cl)cc1)c1ccc(CN2CCCN(Cc3cccc(F)c3)CC2)cc1 [TCMDC-136404],-18.08,
Cc1ccc(CC(C)NC[C@H](O)c2cccc(Cl)c2)cc1 (stereo partly drawn) [TCMDC-131477],,11.62
CCOP(=O)(OCC)c1ccc(OC)c(-c2ccc[nH]2)c1 [TCMDC-139023],22.96,
COC(=O)/C=C/C(=O)N[C@@H]1CC[C@@]2(O)[C@H]3Cc4ccc(O)c5c4[C@@]2(CCN3CC2CC2)[C@H]1O5 [TCMDC-125875],50.91,
C#CCN1CCC2=C(C1)c1c(O)cc(C(C)CCCc3ccc(F)cc3)cc1OC2(C)C (stereo not drawn) [TCMDC-124277],-40.47,
O=C(/C=C/c1ccc(Cl)c(Cl)c1)NCCCCCN1CCCN(C(=O)Nc2ccc(C(F)(F)F)cc2)CC1 [TCMDC-135757],8.096,
Cc1cc(C)c(CC(C)NCC(O)c2cccc(C(F)(F)F)c2)c(C)c1 (stereo not drawn) [TCMDC-131460],-4.216,
C[C@@H](CC1CCCCC1)NCc1ccccc1O [TCMDC-140305],71.87,
CCN(CC)CCOC(=O)C(OC)(c1ccccc1)c1ccccc1 [TCMDC-131779],18.56,
Cc1ccc(CC(C)NCC(O)c2cccc(C(F)(F)F)c2)c(C)c1 (stereo not drawn) [TCMDC-131465],-0.5645,
CSc1ccc(C[C@@H](C)NC[C@H](O)c2cccc(Cl)c2)cc1 [TCMDC-131507],10.96,
Cc1nc(C)c(-c2ccc(Oc3ccc(OC(F)(F)F)cc3)cc2)c(OC(=O)N(CCNC(C)C)C(C)C)c1Br [TCMDC-132417],109,
CNCCN(C)C(=O)Oc1c(Br)c(C)nc(C)c1-c1ccc(Oc2ccc(OC(F)(F)F)cc2)cc1 [TCMDC-137377],86.68,
CNCCN(C)C(=O)Oc1c(Cl)c(C)nc(C)c1-c1ccc(Oc2ccc(OC(F)(F)F)cc2)cc1 [TCMDC-137384],42.19,
CNCCCN(C)C(=O)Oc1c(Br)c(C)nc(C)c1-c1ccc(Oc2ccc(OC(F)(F)F)cc2)cc1 [TCMDC-132416],117.8,
COc1ccc(CC(C)NCC(O)c2cccc(Cl)c2)cc1C (stereo not drawn) [TCMDC-131505],13.45,
CCc1ccc(CC(C)NCC(O)c2ccccc2)cc1 (stereo not drawn) [TCMDC-131463],17.08,
CN1CC(c2ccc(Cl)c(Cl)c2)OC1=N (stereo not drawn) [TCMDC-137454],1.442,
Cc1ccc(CC(C)NCC(O)c2cccc(C#N)c2)cc1 (stereo not drawn) [TCMDC-131451],40.18,
CCC1(C)CC(CCNCc2ccccc2O)(c2ccc(C)cc2)CCO1 (stereo not drawn) [TCMDC-124003],4.575,
COCCSc1ccc(CC(C)NCC(O)c2cccc(Cl)c2)cc1 (stereo not drawn) [TCMDC-131513],22.33,
CCCCCCCCCCS(=O)(=O)N[C@H](COCc1cccc(Oc2ccccc2)c1)COP(=O)(O)OC [TCMDC-131877],13.38,
CC(C)CCN1C(=O)C(NC(=O)Oc2ccccc2)C(=O)N(CC23CC4CC(CC(C4)C2)C3)c2ccccc21 (stereo not drawn) [TCMDC-137160],-43.48,

SMILES,"% Inhibition (48 h, 5 µM; inhibitor) [%]","% Inhibition (48 h, 5 µM, inhibitor) [%]"
CCCC(=O)c1c(O)c2ccccc2oc1=O [TCMDC-123881],11.83,
Cc1ccc(C[C@@H](C)NC[C@H](O)c2cccc(C(F)(F)F)c2)cc1 [TCMDC-131449],8.152,
[O-]c1n[n+](C2CCCCC2)no1 [TCMDC-138090],57.64,
CCOC(C(=O)OCCN(C(C)C)C(C)C)(c1ccccc1)c1ccccc1 [TCMDC-131391],-28.65,
COc1ccc(C[C@@H](C)NC[C@H](O)c2cccc(Cl)c2)cc1F [TCMDC-131516],,9.097
Oc1cc2c(cc1CN1CCN(Cc3ccccc3)CC1)CCC2 [TCMDC-125104],73.14,
Cc1cccc(N2CCN(Cc3cc(Cl)ccc3O)CC2)c1C [TCMDC-123718],-35.86,
Cc1ccc(C)c(N2CCN(Cc3ccccc3O)CC2)c1 [TCMDC-123518],7.065,
COc1ccc(O)c(CN2CCN(c3cc(C)ccc3C)CC2)c1 [TCMDC-124056],6.084,
CCN(CC)CCN1C(=O)C(O)(c2ccccc2Cl)c2c1cc(C(N)=O)cc2C(F)(F)F (stereo not drawn) [TCMDC-133544],37.34,
COc1ccc(CC(C)NCC(O)c2cccc(Br)c2)cc1 (stereo not drawn) [TCMDC-131496],20.1,
COc1ccc(C[C@@H](C)NC[C@H](O)c2cccc(Cl)c2)cc1F [TCMDC-131502],,8.677
CCOC(C(=O)OCC1CCCN1C(C)C)(c1ccccc1)c1ccccc1 (stereo not drawn) [TCMDC-131750],-3.502,
CCOC(C(=O)OCC1CCCN1C)(c1ccccc1)c1ccccc1 (stereo not drawn) [TCMDC-131676],62.64,
COC(C(=O)OCCC1CCCN1C)(c1ccccc1)c1ccccc1 (stereo not drawn) [TCMDC-131780],73.28,
COC(C(=O)OCCC1CCCN1C)(c1ccccc1)C1CCCCC1 (stereo not drawn) [TCMDC-131374],34.4,
CCCCOC(C(=O)OCC1CCCN1C)(c1ccccc1)c1ccccc1 (stereo not drawn) [TCMDC-131730],-23.33,
CCOC(C(=O)OCC1CCCN(C)C1)(c1ccccc1)c1ccccc1 (stereo not drawn) [TCMDC-131382],13.79,
Cc1ccc(CC(C)NCC(O)c2cccc(Br)c2)cc1 (stereo not drawn) [TCMDC-131444],5.106,
CCN(CC)CCN1C(=O)C(O)(c2ccccc2Cl)c2c1cc(C#N)cc2C(F)(F)F (stereo not drawn) [TCMDC-132583],-22.22,
CCCCCC(C)C(C)c1cc(OC(N)=O)c2c(c1)OC(C)(C)C=C2c1ccncc1 (stereo not drawn) [TCMDC-131796],-24.09,
O=P(O)(O)Oc1c(Br)cc(Br)cc1-c1cc(Br)cc(Br)c1O [TCMDC-131736],1.085,
COc1ccccc1CC(C)NCC(O)c1cccc(Cl)c1 (stereo not drawn) [TCMDC-131497],-23.86,
COc1cc(NCCCNC(=O)c2cn(Cc3ccccc3)c3ccccc23)nc2ccccc12 [TCMDC-140140],60.42,
